# Screens (PubChem)
# D3 antag – antagonists of human D3 dopamine receptor; max response, negative = inhibition, %; hit rate 2.5% among 360,000; P35462; D3R cells, DiscoveRx beta-arrestin luminescence, antagonist mode; stronger effect = lower value; in the data active = max response below about -50%; inconclusive = no clear call, values can overlap the other calls; note: % is set by controls: 0 for no effect and ±100 for the full control effect
# Target sequence (P35462 whole entry, looked up): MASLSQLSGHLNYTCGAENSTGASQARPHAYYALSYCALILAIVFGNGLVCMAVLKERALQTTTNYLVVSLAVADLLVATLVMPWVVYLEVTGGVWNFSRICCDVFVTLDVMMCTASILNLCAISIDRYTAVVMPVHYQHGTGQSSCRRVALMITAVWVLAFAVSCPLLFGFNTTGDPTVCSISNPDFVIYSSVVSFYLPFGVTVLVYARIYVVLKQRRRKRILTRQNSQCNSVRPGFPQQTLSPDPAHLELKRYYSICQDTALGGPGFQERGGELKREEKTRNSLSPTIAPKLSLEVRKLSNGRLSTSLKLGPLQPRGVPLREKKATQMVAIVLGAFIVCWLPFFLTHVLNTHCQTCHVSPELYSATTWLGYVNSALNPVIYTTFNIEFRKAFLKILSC
#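 Cells plated overnight at 1500 cells/well, then exposed to library compounds with dopamine controls for 90 minutes at 37 degrees C. DiscoveRx reagent added for 30–60 minutes at room temperature; luminescence read, quantitative HTS format.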
# IL1B secr inh – blocks inflammasome-driven IL-1 beta release | activity change, % at 57.5 µM | hit rate 4.7% among 360,000 | AID 743279 | THP-1 LPS/ATP IL-1B secretion, AlphaLISA, 16 h; stronger effect = lower value; in the data active = activity change below about -50%; inconclusive = mostly about -30% to -49%; note: % is set by controls: 0 for no effect and ±100 for the full control effect
#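 Secreted IL-1B measured by AlphaLISA bead assay after 16 h compound exposure of THP-1 cells; compounds (final up to 57.5 uM) added 1 h before LPS (250 ng/mL) and ATP (1.25 mM) stimulation; lower signal means less secretion.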
# DT40 TDP1 CPT – DT40-hTDP1 cell growth loss with CPT. hit rate 12% among 420,000. Potency, µM (titrated, usually from 46.2 µM), for the others: at the highest dose activity change, negative = growth inhibition, hits mostly inhibitors. chicken DT40 Tdp1-/-;hTDP1 cells + 20 nM CPT, ATP luminescence, 48 h; note: potency is the fitted concentration of half-maximal effect; % is set by controls: 0 for no effect and ±100 for the full control effect; nearly all actives have a fitted effect of over 55% in size
#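 Chicken DT40 Tdp1-/- cells complemented with human TDP1, 400 cells/well, exposed to compounds plus 20 nM camptothecin for at least 48 h at 37 C; viability read as ATP content by CellTiter-Glo luminescence.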
# D3 ag – agonists of human D3 dopamine receptor; P35462; AID 652048; max activation, %; D3R DiscoveRx beta-arrestin cells, luminescence, 90 min; hit rate 0.58% among 410,000; in the data active = max activation above about 30%; note: 0% is about no effect
#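 Agonist-mode cell screen: cells plated at 1500/well and incubated overnight at 37 °C, then exposed to library compounds for 90 min at 37 °C. Detection reagent was added for 30–60 min at room temperature, and luminescence was read.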
# DT40 TDP1 no CPT – qHTS for Inhibitors of human tyrosyl-DNA phosphodiesterase 1 (TDP1): qHTS in cells in absence of CPT; hit rate 15% among 420,000; DT40 Tdp1-/- hTDP1 cells, no CPT, ATP luminescence, 48 h; Potency, µM (titrated, usually from 46.2 µM), inactives show top-dose activity change, negative = growth inhibition, usual class: inhibitors; AID 686978, 2013; note: potency is the fitted concentration of half-maximal effect; % is set by controls: 0 for no effect and ±100 for the full control effect; nearly all actives have a fitted effect of over 55% in size
#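 Camptothecin absent (DMSO only). Human TDP1-complemented DT40 knockout cells, 400 cells/well, 37 °C for minimum 48 hr; ATP measured via CellTiter-Glo, 30 min dark incubation, luminescence.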
# ClpP mod – qHTS Assay for Activators of ClpP; ATP-dependent Clp protease proteolytic subunit (Bacillus subtilis (strain 168)), P80244; purified B. subtilis ClpP, FRET peptide cleavage, 20 min; Potency, µM (highest dose often 57.5 µM), for inactives: top-dose activity change, negative = active; hit rate 1.9% among 340,000; active = well fitted falling curve with a large enough effect; inconclusive = small, poorly fitted or top-dose-only effect; inactive = no such curve, though single readings can be large or run the other way; note: potency is the fitted concentration of half-maximal effect; the source files actives as falling curves though it sought activators and does not explain the sign; nearly all actives have a fitted effect of over 65% in size
#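 Purified B. subtilis ClpP, 10 microg/mL final in Tris/HCl pH8 with KCl, BSA, glycerol and Tween-20, cleaved an Abz/nitrotyrosine-quenched decapeptide. Fluorescence (ex 320, em 430) was read at 0 and 20 min at room temperature. Delta was normalized to 5.8 microM ADEP and DMSO/no-enzyme controls.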
# * = called active by the depositor; ? = inconclusive; . = no result given; [ ] = remark or other dose. Shown are actives, neighbours in structure and some others; about 21% of the full set was active somewhere. Unless noted, calls come from the whole dose curve; as a rule, active = well fitted inhibition curve with a large enough effect; inconclusive = small, poorly fitted or top-dose-only effect; inactive = flat fitted curve, though single readings scatter.
SMILES,D3 antag,IL1B secr inh,DT40 TDP1 CPT,D3 ag,DT40 TDP1 no CPT,ClpP mod
Cn1c(SCc2ccccc2Cl)nc(=O)c2c1NC(=O)CC2c1cc(F)ccc1F (centres undefined),.,.,?,3,?,1%
CCOCN(C(=O)CSc1nc2ccccc2[nH]1)c1c(C)cccc1CC,.,.,15µM*,-10,23µM*,4%
COc1ccc(CNC(=O)C/C(C)=N/NC(=O)c2cnccn2)cc1,10,28,23%,3,13%,.
CN(C(=O)COC(=O)/C=C/c1ccc2ccccc2n1)C1CCS(=O)(=O)C1 (centres undefined),-4,-106*,?,-2,?,.
COCCCN1CN=C(Nc2nc3ccccc3o2)NC1,-20,-14,-7%,2,-9%,0%
COc1cc(CNc2ccccc2SC)cc(OC)c1OC,8,-2,21µM*,1,21µM*,-18%
CCOc1ccc(S(=O)(=O)NC(C)(C)C)cc1-c1nc2c(C(C)(C)C)nn(C)c2c(=O)[nH]1,7,-98*,21µM*,10,?,-3%
CC(C)(C)OC1NS(=O)(=O)OCC1NCOC(Cl)(Cl)Cl (centres undefined),?,-23,3.3µM*,-6,3.7µM*,0%
CCOc1ccccc1C(=O)Nc1c(C(=O)Nc2ccc(F)cc2)oc2ccccc12,.,.,4.1µM*,-8,2.3µM*,32µM*
CN(CCCC(=O)Nc1ccc(Br)cc1F)S(=O)(=O)c1ccccc1,-4,18,?,2,?,0%
CC(C)(C)C1CCC(OC(=O)C[N+]2(C)CCCC2)CC1 (centres undefined),8,8,4.1µM*,4,5.2µM*,.
O=c1[nH]c(=S)[nH]c2nc(-c3ccccc3)cnc12,-20,43,-25%,-3,-24%,.
Fc1ccc2[nH]c3c(c2c1)CN(C(=S)NCc1ccccc1)CC3,-7,-89*,-18%,-5,?,?
Cc1cc(=O)[nH]c(SCC(=O)N2CCN(C(c3ccccc3)c3ccccc3)CC2)n1,12,-11,18µM*,-8,?,-3%
CSc1ccc(-c2nc3c(C)cccn3c2Nc2ccc3c(c2)OCCO3)cc1,.,.,?,2,?,4%
CCC(NC(=O)C1C2C=CC(C2)C1C(=O)O)c1ccc(C)cc1 (centres undefined),-7,5,1%,2,-6%,3%
COc1ccc(-c2cnnc(N/N=C/c3ccc(-c4ccc([N+](=O)[O-])cc4)o3)n2)cc1,13,54,1.2µM*,0,1.5µM*,1%
COc1ccc(/C=C/C(=O)OC2CCCCC2CN(C)C)cc1 (centres undefined),-20,?,0%,5,-5%,.
O=C(CN1CCN(S(=O)(=O)N2CCCCC2)CC1)Nc1cc(Cl)ccc1Cl,-7,37,-8%,-3,-46%,.
COc1ccc(Cn2c(=O)c3[nH]cnc3n(-c3ccc(C)cc3)c2=O)cc1,7,-14,?,-8,?,3%
Cc1ccc(S(=O)(=O)NCCc2ccncc2)cc1,-7,-3,?,-4,1%,5%
COc1ccccc1Nc1nn2c(=O)c3ccc(C(=O)NCCc4ccccc4)cc3nc2s1,.,.,2.3µM*,-12,2.9µM*,-26%
CCc1ccccc1NC(=O)CN1CCN(C(=O)CNC(=O)c2ccc(-c3ccccc3)cc2)CC1,19,-3,4.6µM*,12,7.3µM*,-3%
O=C1c2ccccc2C(=O)c2c1ccc(O)c2O,-17,-12,-7%,17,-18%,2%
CCOc1ccc(C2c3[nH]c4ccccc4c3CCN2C(=O)Cn2cncn2)cc1 (centres undefined),-6,4,2%,-7,-27%,.
COC(=O)c1nn(-c2ccccc2)nc1-c1nn(-c2ccccc2)nc1C(=O)OC,13,-8,?,-2,16µM*,?
CC(=O)COc1ccc2c(C)c(-c3ccccc3)c(=O)oc2c1,10,-6,?,7,26µM*,.
CN(C)C(=O)/C(=C\c1cccc(Oc2ccccc2)c1)NC(=O)c1ccccc1,?,-9,16µM*,-15,?,-15%
